Assay [1] in a line: qHTS RealTime-Glo MT Cell Viability Assay in HEK293 cells - 0 hour (AID 1224880). Further: top concentration of the series differs between compounds; nearly all actives have a fitted effect of over 45% in size. In short, it runs like this:
(§1)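 Luminescence, which tracks viable cell number through reduction of the prosubstrate to a NanoLuc substrate, was read over continuous 37 C culture. Cells (600/well) were premixed with reagent and rested 5 h before 23 nL of compound in DMSO was pinned.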
(In general: qHTS replaces the single test concentration by a dilution series.)

Assay [2] in a line: A CellTox Green Cytotoxicity Assay to monitor cytotoxicity in HEK293 cells - 32 hour (AID 1224881). Further: nearly all actives have a fitted effect of over 40% in size. Further: potency means the concentration at half of the fitted maximal effect. In short, it runs like this: (§2)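 Fluorescence from a DNA-binding dye excluded by viable cells was measured repeatedly in the same HEK293 wells (600 cells/well) during continuous compound exposure at 37 C. Each assay gives one read point: 0, 8, 16, 24, 32 or 40 h.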
Assay [3] can be described thus: A CellTox Green Cytotoxicity Assay to monitor cytotoxicity in HepG2 cells - 0 hour (AID 1224882). Further: nearly all actives have a fitted effect of over 35% in size. Further: potency means the concentration at half of the fitted maximal effect. The method in brief: (§3)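 Real-time cytotoxicity: fluorescence of a cell-impermeant cyanine dye binding DNA of dead HepG2 cells, measured repeatedly (0–40 h) during compound exposure at 37 C. Cells seeded 600/well with reagent, dosed after 5 h.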
Assay [4] can be described thus: A CellTox Green Cytotoxicity Assay to monitor cytotoxicity in HepG2 cells - 32 hour (AID 1224883). Further: nearly all actives have a fitted effect of over 50% in size. Further: potency means the concentration at half of the fitted maximal effect. The method in brief:
as §3

Assay [5] in a line: qHTS RealTime-Glo MT Cell Viability Assay in HepG2 cells - 16 hour (AID 1224885). Further: nearly all actives have a fitted effect of over 50% in size. The method in brief: (§4)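 HepG2 cells were seeded at 600 cells/well together with NanoLuc luciferase and a cell-permeant prosubstrate, preincubated 5 h at 37 C/5% CO2, then pin-dosed with compounds in DMSO. Nonlytic luminescence from viable cells was read at each time point.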
Assay [6] in a line: qHTS RealTime-Glo MT Cell Viability Assay in HEK293 cells - 24 hour (AID 1224886). Further: top concentration of the series differs between compounds; nearly all actives have a fitted effect of over 50% in size. The method in brief:
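HEK293 cells were seeded at 600 cells/well together with NanoLuc luciferase and cell-permeant prosubstrate, preincubated 5 h at 37 C/5% CO2, then given compound in DMSO by pintool. Luminescence from viable-cell prosubstrate reduction was read repeatedly over 40 h.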

The nature of assay [7]: qHTS RealTime-Glo MT Cell Viability Assay in HEK293 cells - 8 hour (AID 1224887). Further: top concentration of the series differs between compounds; nearly all actives have a fitted effect of over 50% in size. In short, it runs like this:
as §1

The nature of assay [8]: A CellTox Green Cytotoxicity Assay to monitor cytotoxicity in HEK293 cells - 16 hour (AID 1224888). Further: nearly all actives have a fitted effect of over 35% in size. In short, it runs like this: as §2
Assay [9] in a line: qHTS RealTime-Glo MT Cell Viability Assay in HepG2 cells - 0 hour (AID 1224889). Further: nearly all actives have a fitted effect of over 50% in size. The method in brief:
as §4

A short description of assay [10]: A CellTox Green Cytotoxicity Assay to monitor cytotoxicity in HepG2 cells - 8 hour (AID 1224890). Further: nearly all actives have a fitted effect of over 45% in size. Further: potency means the concentration at half of the fitted maximal effect. In short, it runs like this: as §3
Assay [11] in a line: qHTS assay to identify small molecule antagonists of the estrogen receptor alpha (ER-alpha) signaling pathway using the BG1 cell line in the presence of 0.1 nM 17-beta-estradiol - cell viability counter screen (AID 1259241). Further: nearly all actives have a fitted effect of over 40% in size. The method in brief: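 Viability in VM7Luc4E2 cells after 22 hr compound exposure under 0.1 nM 17beta-estradiol stimulation, by CellTiter-Fluor.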
Assay [12] can be described thus: qHTS assay to identify small molecule antagonists of the androgen receptor (AR) signaling pathway using the MDA cell line in the presence of 0.5 nM R1881 - cell viability counter screen (AID 1259242). Further: nearly all actives have a fitted effect of over 45% in size. The method in brief: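 Live-cell protease activity was measured by CellTiter-Fluor fluorescence after 30 min. Before that, MDA-kb2 MMTV-luciferase cells had 16 hr at 37C without CO2, exposed to test compounds and 0.5 nM R1881 final.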

Assay [13] addresses Estrogen receptor (Homo sapiens) (UniProt P03372). Nature of the assay: qHTS assay to identify small molecule antagonists of the estrogen receptor alpha (ER-alpha) signaling pathway using the BG1 cell line in the presence of 0.1 nM 17-beta-estradiol (AID 1259244). Further: nearly all actives have a fitted effect of over 50% in size. In short, it runs like this: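 Luciferase luminescence (ONE-Glo, 30 min at room temperature) was read after 22 hr at 37C exposure to compounds plus 17beta-estradiol at 0.1 nM final. Cells were VM7Luc4E2 with endogenous ER-alpha and an ERE-driven luciferase, pre-cultured 5 days in hormone-depleted medium.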

A short description of assay [14]: qHTS assay to identify small molecule HDAC inhibitors (AID 1259364). Further: top concentration of the series differs between compounds; nearly all actives have a fitted effect of over 45% in size. In short, it runs like this: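 Luminescence read after 30 min room-temperature HDAC-Glo incubation measures cellular class I/II HDAC activity. Compounds were applied for 2 hr at 37 C to HCT-116 wild-type cells seeded the day before.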
Assay [15] in a line: qHTS assay to identify small molecule HDAC inhibitors - cell viability counter screen (AID 1259365). The method in brief:
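Cytotoxicity was gauged in wild-type HCT-116 cells after a brief 2hr treatment with DMSO-dissolved compounds at 37C and 5% CO2, using CellTiter-Glo luminescence developed for 30min at room temperature.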

Assay [16] can be described thus: qHTS assay to identify small molecule agonists of the sonic hedgehog signaling (Shh) pathway - cell viability counter screen (AID 1259366). Further: nearly all actives have a fitted effect of over 50% in size. In short, it runs like this:
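Stable Gli1-Luc NIH/3T3 clone, 2,000 cells/well. Compound exposure 24hr at 37C. Read-out: CellTiter-Fluor fluorescence.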

A short description of assay [17]: qHTS assay to identify small molecule antagonists of the sonic hedgehog signaling (Shh) pathway - cell viability counter screen (AID 1259367). Further: nearly all actives have a fitted effect of over 55% in size. The method in brief: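 Fluorescence read-out (CellTiter-Fluor, 1 hr at 37C) taken after 23 hr compound treatment of 3T3 Gli1-Luc cells stimulated with conditioned medium. Cells were seeded at 2,000 per well and pre-incubated 4 hr.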

Assay [18] can be described thus: qHTS assay to identify small molecule phospholipidosis (PLD) inducers (AID 1259344; active means well fitted curve in the direction sought with a large enough effect; an effect the other way counts as inactive or inconclusive; further: potency means the concentration at half of the fitted maximal effect). The method in brief:
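Read-out is LipidTOX Red fluorescence (ex 595/em 615) imaged in HepG2 cells after 24 h compound exposure at 37 C, with Hoechst nuclear counterstain (ex 352/em 461) allowing per-cell normalisation.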

Assay [19] can be described thus: A CellTox Green Cytotoxicity Assay to monitor cytotoxicity in HEK293 cells - 8 hour (AID 1224884). Further: nearly all actives have a fitted effect of over 35% in size. Further: potency means the concentration at half of the fitted maximal effect. The method in brief: as §2
Assay [20] concerns the target Androgen receptor (Homo sapiens) (UniProt P10275). Nature of the assay: qHTS assay to identify small molecule antagonists of the androgen receptor (AR) signaling pathway using the MDA cell line in the presence of 0.5 nM R1881 (AID 1259243). Further: nearly all actives have a fitted effect of over 50% in size. The method in brief:
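Luminescent reporter readout (ONE-Glo, 30 min, room temperature) after 16 hr co-treatment of MDA-kb2 cells with test compounds and 0.5 nM R1881 final, at 37C without CO2. The MMTV-driven luciferase responds to both AR and GR.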

Several values for one entry are separate records, joined by “and”; a condition that tells them apart may be missing. Equal values may be shown once. Records with an inconclusive call do not appear. Some compounds were tested as several samples or in several runs, with calls that do not always agree. Activity calls are given as the source filed them. Unless noted, the call rests on the fitted dose curve; in most records, active means well fitted curve in the direction sought with a large enough effect in the repeat runs; inconclusive means weak or mixed curves; inactive means no such curve, though single readings can be large; an effect the other way counts as inactive or inconclusive.

Drawing on PubChem BioAssay (Tox21), this text covers outcome and Potency for seven compounds.

Sequence of Estrogen receptor (Homo sapiens) (P03372 whole entry, looked up): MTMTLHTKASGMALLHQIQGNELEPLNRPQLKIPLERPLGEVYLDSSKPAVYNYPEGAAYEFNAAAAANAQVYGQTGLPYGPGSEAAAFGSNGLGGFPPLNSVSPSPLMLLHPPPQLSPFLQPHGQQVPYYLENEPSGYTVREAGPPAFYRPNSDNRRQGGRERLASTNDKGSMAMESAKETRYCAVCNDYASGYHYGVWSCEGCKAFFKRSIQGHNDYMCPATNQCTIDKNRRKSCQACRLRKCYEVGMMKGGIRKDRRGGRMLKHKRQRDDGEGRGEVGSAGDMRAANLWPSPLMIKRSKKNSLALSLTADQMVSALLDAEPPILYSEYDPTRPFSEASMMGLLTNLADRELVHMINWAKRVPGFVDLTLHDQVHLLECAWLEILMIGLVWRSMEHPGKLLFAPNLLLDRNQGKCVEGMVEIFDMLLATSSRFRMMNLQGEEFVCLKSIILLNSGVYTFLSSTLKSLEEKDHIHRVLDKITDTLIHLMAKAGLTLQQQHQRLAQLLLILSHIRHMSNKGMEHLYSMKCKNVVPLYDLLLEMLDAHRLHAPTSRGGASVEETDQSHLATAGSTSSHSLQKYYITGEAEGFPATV
Sequence of Androgen receptor (Homo sapiens) (P10275 whole entry, looked up): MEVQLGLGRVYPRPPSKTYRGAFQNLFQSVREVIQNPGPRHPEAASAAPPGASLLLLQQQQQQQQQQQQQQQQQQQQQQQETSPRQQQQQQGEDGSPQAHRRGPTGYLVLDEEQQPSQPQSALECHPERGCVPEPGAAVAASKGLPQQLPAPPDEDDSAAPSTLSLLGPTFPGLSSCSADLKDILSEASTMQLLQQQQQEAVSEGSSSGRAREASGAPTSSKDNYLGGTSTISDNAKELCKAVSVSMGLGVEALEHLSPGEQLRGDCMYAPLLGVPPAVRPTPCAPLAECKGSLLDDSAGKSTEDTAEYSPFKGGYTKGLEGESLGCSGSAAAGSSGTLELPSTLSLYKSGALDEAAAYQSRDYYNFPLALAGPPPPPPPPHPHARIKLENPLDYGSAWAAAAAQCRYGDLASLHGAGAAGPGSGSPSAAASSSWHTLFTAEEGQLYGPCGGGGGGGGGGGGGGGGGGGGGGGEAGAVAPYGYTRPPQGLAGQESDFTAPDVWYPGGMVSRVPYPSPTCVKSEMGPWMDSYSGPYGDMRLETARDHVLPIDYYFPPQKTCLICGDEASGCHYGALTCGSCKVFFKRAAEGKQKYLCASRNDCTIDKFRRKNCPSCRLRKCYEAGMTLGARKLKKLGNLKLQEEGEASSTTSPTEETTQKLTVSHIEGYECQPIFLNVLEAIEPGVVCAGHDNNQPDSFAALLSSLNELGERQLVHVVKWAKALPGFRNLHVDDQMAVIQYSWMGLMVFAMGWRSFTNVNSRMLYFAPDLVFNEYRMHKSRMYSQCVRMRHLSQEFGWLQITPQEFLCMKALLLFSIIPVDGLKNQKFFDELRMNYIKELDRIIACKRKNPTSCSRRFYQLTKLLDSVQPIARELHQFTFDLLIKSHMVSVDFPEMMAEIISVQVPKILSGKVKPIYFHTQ

`OCC(O)CCl` (configuration not stated): the compound was called inactive in [1], in assay [5], in assay [6], in [7], in assay [9] and in [11]. Besides, the result in assay [12] and in assay [15] was inactive. Also, the Potency result in assay [2], in [3], in assay [4], in assay [8], in assay [10] and in [13] was “inactive” in each case. In addition, the Potency result in assay [14], in assay [16] and in assay [17] was “inactive” throughout.

`ClC(Cl)c1ccccc1`: the outcome in assay [1], in assay [5], in [6], in [7], in [9] and in [11] was inactive. For the same compound, the outcome in [12] and in assay [15] was inactive. Further, the Potency entry in assay [2], in assay [3], in assay [4], in [8], in assay [10] and in assay [13] was “inactive” each time. Moreover, the Potency entry in [14] and in assay [16] was “inactive” throughout.

`O=C(O)COc1ccccc1`: the compound was called inactive in assay [1], in [5], in [6], in assay [7], in assay [9] and in assay [11]. Moreover, the outcome in [12] and in assay [15] was inactive. Besides, the Potency result in assay [2], in [3], in assay [4], in assay [8], in [10] and in assay [13] was “inactive” throughout. Besides, the Potency entry in assay [18], in assay [14], in assay [16] and in [17] was “inactive” in each case.

As to `FC(F)(F)c1ccc(Cl)cc1`, the result in assay [1], in assay [5], in [6], in [7], in [9] and in assay [11] was inactive. In addition, the outcome in [12] and in assay [15] was inactive. Moreover, the Potency result in [2], in [3], in [4], in [8], in assay [10] and in assay [13] was “inactive” throughout. In addition, the Potency result in [14], in assay [16] and in [17] was “inactive” each time.

Consider `CC(C)c1cccc(C(C)C)c1O`, for which the outcome in [1], in assay [5], in assay [6], in assay [7], in assay [9] and in assay [11] was inactive. For the same compound, the result in assay [12] and in [15] was inactive. Besides, the Potency was 24.5 µM (active) and 43.6 µM (active) and inactive in [2]; “inactive and 43.6 µM (active)” in assay [3]; 43.6 µM (active) and inactive in [4]; “inactive and 43.6 µM (active)” in [19]; 43.6 µM (active) and inactive in assay [10]. The Potency result in [20], in assay [13], in assay [18], in [14], in assay [16] and in assay [17] was “inactive” in each case.

`C[C@]12CC[C@H](O)CC1=CC[C@@H]1[C@@H]2CC[C@]2(C)C(=O)CC[C@@H]12`: the call in [1], in assay [5], in [6], in assay [7], in assay [9] and in assay [11] was inactive. The outcome in [12] and in assay [15] was inactive. In addition, the Potency result in assay [2], in assay [4], in assay [19], in [8], in assay [10] and in assay [13] was “inactive” in each case. The Potency result in assay [14] and in assay [16] was “inactive” in each case. Besides, the Potency in assay [18] is 10 µM (active).

Regarding `OC[C@@H](O)[C@H]1O[C@@H]2O[C@H](C(Cl)(Cl)Cl)O[C@@H]2[C@H]1O`, the call in assay [1], in assay [5], in assay [6], in [7], in assay [9] and in assay [11] was inactive. Also, the result in [12] and in [15] was inactive. In addition, the Potency result in assay [2], in assay [3], in assay [4], in assay [8], in [10] and in [13] was “inactive” in each case. Besides, the Potency entry in assay [18], in assay [14], in [16] and in [17] was “inactive” each time.
